This is one part of a sample in which hits are shown more often than they occur.
BL2 CD40 inh – CD40 pathway inhibition in BL2 cells. hit rate 0.94% among 83,000. BL2 NF-kB luciferase reporter, CD40L-induced, 4 h. inhibition, % at 10 µM;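 active = mean inhibition of at least 50% with a set share of replicates also reaching that level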
Large screens that a line does not name were inactive; [ ] = another dose, or the depositor's remark.

COc1ccc(-c2cc(-c3ccccc3)c(-c3ccccc3)nn2)cc1	none
CN1c2ccc(-c3cccc(F)c3)cc2[C@@H]2[C@@H](CCN2C(=O)C2CCC2)[C@H]1CO	none
CN(CC(=O)Nc1ccccc1Cl)CC(=O)Nc1sc2c(c1C(N)=O)CCC2	none
O=C(c1ccc(S(=O)(=O)Nc2ccccc2Cl)cc1)N1CCOCC1	none
C[C@H]1CN([C@@H](C)CO)C(=O)c2c(c3ccccc3n2C)-c2ccccc2CO[C@H]1CN(C)C(=O)c1cc(Cl)cc(Cl)c1	none
CCCC(CC)Sc1nc2c([nH]1)c(=S)n(C)c(=O)n2C (stereo not given)	none
CC1CCCCN1C(=O)c1ccc(NC(=O)c2ccccc2Cl)cc1 (stereo not given)	none
c1ccc2c(N3CCCC3)nc(-c3ccncc3)nc2c1	none
C[C@@H]1CN([C@H](C)CO)C(=O)Cc2cc(N(C)C)ccc2O[C@@H]1CN(C)C(=O)NC1CCCCC1	none
O=C(NCCC1=CCCCC1)C1CC(=O)N(Cc2ccccc2)C1 (stereo not given)	none
O=C(c1ccc2c(c1)OCO2)N1C[C@H]2[C@@H](c3ccccc31)[C@@H](CO)N2C(=O)CC1CC1	none
CC(C)CC#Cc1ccc([C@@H]2[C@@H](CO)N3C(=O)CN(C(=O)c4cccc(F)c4)C[C@@H]23)cc1	none
CC(=NNc1nc2ccccc2s1)c1ncccn1	none
O=[N+]([O-])c1ccc(C=CC=Cc2ccccc2)cc1	none
Cc1cccc(-c2nc3cc(NC(=O)C4CCCO4)ccc3o2)c1 (stereo not given)	BL2 CD40 inh 54
CC(=O)Nc1ccc2oc(-c3ccccc3)nc2c1	none
Cc1cc(-c2nnc3n2N=C(c2ccc(-c4ccccc4)cc2)CS3)n[nH]1	none
COc1cc(N2C(=O)C=CC2=O)ccc1N1C(=O)C=CC1=O	BL2 CD40 inh 109
COc1cccc(-c2ccc(C3[C@@H]4CN(C(=O)C5CCC5)C[C@H]3N4)cc2)c1 (stereo not given in full)	none
C[C@@H]1CN([C@H](C)CO)C(=O)c2ccccc2-c2ccccc2CO[C@@H]1CN(C)Cc1ccccc1	none
CC(=O)N1[C@H](CO)[C@H](c2ccc(-c3cccc(F)c3)cc2)[C@H]1CNC(=O)C1CC1	none
Cc1ccc(OC(=O)CCC(=O)Oc2ccc(C)cc2C)c(C)c1	none
CN(C)C(=O)c1cc(-c2ccccc2)no1	none
CNC[C@@H]1Oc2c(cccc2N(C)C)C(=O)N(C)C[C@H]1C	none
C/C=C/c1ccc([C@@H]2[C@@H](CN(C)C(=O)CN(C)C)N(C(=O)C3CC3)[C@H]2CO)cc1	none
CN1CCN(C(=O)C[C@@H]2CC[C@@H]3[C@H](COC[C@H](O)CN3C(=O)Nc3ccc4c(c3)OCO4)O2)CC1	none
COc1cccc(S(=O)(=O)N(C)C[C@H]2OCc3ccccc3-c3c(n(C)c4ccccc34)C(=O)N([C@@H](C)CO)C[C@@H]2C)c1	BL2 CD40 inh 59[25 µM]
COc1ccc(Cl)c2sc(N(CCN(C)C)C(=O)CCS(=O)(=O)c3ccc(C)cc3)nc12	none
CC1CCN(Cc2nc(Cl)c3c4c(sc3n2)CCC4)CC1	none
[O-]C(=C(C(=S)Nc1cccc2ccccc12)[n+]1ccccc1)c1ccc2c(c1)OCCO2	BL2 CD40 inh 55
c1ccc(CCc2nc(-c3ccccn3)no2)cc1	none
CCCC#Cc1ccc([C@@H]2[C@@H](C#N)N(C(=O)C3CCCCC3)[C@H]2CO)cc1	none
CN(C)CC(=O)Nc1ccc2c(c1)[C@H]1C[C@@H](CC(=O)N3CCCCC3)O[C@@H](CO)[C@H]1O2	none
C=CCNc1nc(Nc2ccc(OC)c(OC)c2)c2sc(-c3ccccc3)cc2n1	none
Cc1ccc(S(=O)(=O)N2CCCC2CNC(=O)c2ccc3c(c2)OCO3)cc1 (stereo not given)	BL2 CD40 inh 37.6
O=C(C[C@@H]1CC[C@@H]2[C@H](COC[C@@H](O)CN2C(=O)Nc2ccc(F)cc2)O1)NC1CCC1	none
CN(C)c1ccc(C=c2c3cc(O)ccc3n3c2cc(-c2ccccc2)[n+]3C)cc1	BL2 CD40 inh 80.2
c1ccc2oc(C3=NNC(=NC4CC4)SC3)cc2c1	BL2 CD40 inh 65.9
COc1ccc(-c2cc(C(=O)N3CCCC3)no2)cc1OC	none
CCCCC(=O)Nc1ncc([N+](=O)[O-])s1	none
CC(C)NC(=O)N(C)C[C@H]1Oc2ccccc2CC(=O)N(C)C[C@@H]1C	none
COc1ccccc1NC(=O)N1CCCCN2[C@@H](CO)[C@H](c3ccc(C#CC4CCCC4)cc3)[C@@H]2C1	none
N#C[C@@H]1[C@@H](c2ccc(C3=CCCC3)cc2)[C@@H](CO)N1C(=O)NC1CCCCC1	none
COC(=O)c1ccccc1NC(=O)c1noc2c1CCCC2	none
C[C@@H]1CN([C@@H](C)CO)C(=O)c2cc(N(C)C)ccc2O[C@@H](C)CCCCO[C@@H]1CN(C)C(=O)NC1CCCCC1	none
COc1ccc(C(=O)[C@H]2[C@H]3C(=O)N(c4ccccc4)C(=O)[C@H]3C3C=CC=NN32)cc1 (stereo not given in full)	none
Cc1c(Cl)cccc1NC(=S)NC1CCN(C(C)C)CC1	none
Cc1c(CCOC(=O)c2ccccc2)sc[n+]1Cc1ccccc1	none
O=S(=O)(c1cccc2cccnc12)N1CCN(c2ccccc2)CC1	none
c1ccc(-c2noc(-c3cccnc3)n2)nc1	none
N#C[C@@H]1N[C@@H](CO)[C@H]1c1ccc(C#Cc2ccccc2F)cc1	none
CCOc1ccc2c(ccc(/C=C/c3cc(C)c4cccnc4c3O)[n+]2C)c1	BL2 CD40 inh 79
C[C@@H]1CN([C@H](C)CO)C(=O)c2cc(NS(=O)(=O)c3cccs3)ccc2O[C@@H](C)CCCCO[C@H]1CN(C)Cc1ccc(Cl)c(Cl)c1	BL2 CD40 inh 56.5[25 µM]
C[C@@H]1CCCCO[C@@H](CN(C)Cc2ccc(Cl)c(Cl)c2)[C@H](C)CN([C@@H](C)CO)C(=O)c2cc(NS(=O)(=O)c3cccs3)ccc2O1	none
Cc1ccc(C(OCC(O)CNCc2ccc(F)cc2)c2ccccc2)cc1 (stereo not given)	BL2 CD40 inh 50.5
Cc1nc(-c2ccc(F)cc2)c(CC(=O)N(C)CC(=O)Nc2ccccc2Br)s1	none
O=S(=O)(c1ccc(F)cc1)N1C[C@H]2[C@@H](c3ccccc31)[C@H](CO)N2Cc1ccccc1Cl	none
O=C(Cc1ccccc1)N1CC[C@@H]2[C@H]1c1cc(C#Cc3cccc(F)c3)ccc1N[C@@H]2CO	BL2 CD40 inh 82[25 µM]
Cc1ccc2nc(N(CCCN(C)C)C(=O)CS(=O)(=O)c3ccccc3)sc2c1	none
CC(C)NC(=O)N1C[C@H]2[C@@H](c3ccccc31)[C@H](CO)N2C(=O)c1cccnc1	none
CCOCCCNC(=S)N1C2CCC1CC(NC(=O)NC13CC4CC(CC(C4)C1)C3)C2 (stereo not given)	none
Cc1ccc(NC(=O)CNC(=O)c2cccc(C)c2)nc1	BL2 CD40 inh 58
O=C(Nc1ccc(F)cc1)N1CC(=O)N2[C@H](C1)[C@@H](c1ccc(-c3cccc(F)c3)cc1)[C@@H]2CO	none
CCOC(=O)c1nc(C)[nH]c1C(=O)OCC	none
C[C@H](O)C#Cc1ccc([C@H]2[C@H](CO)N3CCCCN(C(=O)c4cccc(F)c4)C[C@@H]23)cc1	none
Cc1noc(C)c1NC(=O)N(C)C[C@H]1OCc2ccccc2-c2ccccc2C(=O)N([C@H](C)CO)C[C@@H]1C	none
O=C(C[C@@H]1C[C@@H]2c3cc(NS(=O)(=O)c4ccccc4)ccc3O[C@@H]2[C@H](CO)O1)N1CCOCC1	none
COc1ccc(/C=N\n2nnc3ccccc32)cc1	BL2 CD40 inh 58
CN(Cc1ccccc1)C(=O)COC(=O)c1cncc(Br)c1	none
O=S(=O)(Nc1c(F)cccc1F)c1ccc(Cl)nc1	none

Source: PubChem (Broad Institute)
